Data: the supplement of paper PMC10849652
About 8,800 targets were measured; listed, in parts, are those with a hit and a random draw of the rest. About 0.5% of all pairs of compound and target were hits. Values without a mark were called inactive.

Assays:
Assay in all cases: log2 fold change, soluble protein after heating vs DMSO (PISA); higher = thermal stabilisation; K562 lysate, 10 uM; active = over 0.2 and 3.5 SD of the protein, either way, in both replicates (recomputed)
[1] = compound: C#Cc1cccc(Nc2ncnc3cc(OCCOC)c(OCCOC)cc23)c1 [erlotinib]
Method in brief: (§1)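 Soluble protein was defined as the supernatant remaining after 21,000xg for 90 min, following pooling of heated aliquots and adjustment to 0.5% NP-40 at 4°C. Before that, crude K562 extract at 1 mg/mL protein in PBS pH 7.4 with 1 mM MgCl2 was treated with 10 μM compound for 30 min and heated for 3 min across 48°C-58°C. Quantification used TMTpro 16plex LC-MS/MS with channel sums equalised, and values are log-two fold changes in thermal stability relative to solvent controls from duplicates.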

[2] = compound: C/C(=N\NC(=O)C1=CC(=CC=C1)S(=O)(=O)N2CCOCC2)/C3=C(C=CC(=C3)Cl)O
Method in brief: as §1

[3] = compound: C1=CC(=CC=C1C2=NC3=C(N2)C=C(C=C3)C(=O)N)OC4=CC=C(C=C4)Cl
Method in brief: as §1

[4] = compound: C1=CC2=C(C=CC(=C2)/C=C\3/C(=O)NC(=NCC4=CC=CS4)S3)N=C1
Method in brief: as §1

[5] = compound: C1=CC2=NC=CN=C2C=C1/C=C/3\C(=O)NC(=O)S3
Method in brief: as §1

[6] = compound: C1=CC=C(C=C1)C2=NC(=C(N2)C3=CC=NC=C3)C4=CC(=C(C=C4)Cl)O
Method in brief: as §1

[7] = compound: C1=CC=C2C(=C1)C3=NNC4=CC=CC(=C43)C2=O
Method in brief: as §1

[8] = compound: C1CCN(C1)C(=O)NC2=CC=CC(=C2)NC3=NC=C(C(=N3)NCCC4=CN=CN4)Br
Method in brief: as §1

[9] = compound: C1CN(CCC1(CC2=CC=C(C=C2)Cl)N)C3=NC=NC4=C3C=CN4
Method in brief: as §1

[10] = compound: C1COCCN1CCN2C3=CC=CC=C3N=C2NC(=O)C4=CC(=CC=C4)[N+](=O)[O-] [IRAK-1-4 Inhibitor I]
Method in brief: as §1

[11] = compound: C=CC(=O)N1CCC[C@@H](n2nc(-c3ccc(Oc4ccccc4)cc3)c3c(N)ncnc32)C1 [ibrutinib]
Method in brief: as §1

[12] = compound: CC(=O)c1cnc2ccc(-c3cc(Cl)c(O)c(Cl)c3)nc2c1N[C@H]1CC[C@H](CN(C)C)CC1
Method in brief: as §1

[13] = compound: CC(C)(C)Cn1c(N)nc2ccc(-c3[nH]c(C(C)(C)C)nc3-c3ccc(F)cc3)nc21 [ralimetinib]
Method in brief: as §1

[14] = compound: CC(C)(O)CC(=O)NCCn1ccc2ncnc(Nc3ccc(Oc4cccc(C(F)(F)F)c4)c(Cl)c3)c21
Method in brief: as §1

[15] = compound: CC(C)C1=C2N=C(C=C(N2N=C1)NCC3=CC=CC=C3)NCCCCCCN
Method in brief: as §1

[16] = compound: CC1=C(C(CC(=O)N1)C2=CC=C(C=C2)C(F)(F)F)C(=O)NC3=C(C=C4C(=C3)C=NN4)F
Method in brief: as §1

[17] = compound: CC1=C(C2=C(C=C1)C(=O)C3=CC=CC=C3N2CCCN)C
Method in brief: as §1

[18] = compound: CC1=C(C=C(C=C1)NC(=O)C2=CC(=CC=C2)C(C)(C)C#N)NC3=CC4=C(C=C3)N=CN(C4=O)C
Method in brief: as §1

[19] = compound: CC1=C(C=C(C=C1)NC(=O)C2=CC(=CC=C2)N(C)C)NC(=O)C3=CC=C(C=C3)O
Method in brief: as §1

[20] = compound: CC1=CC=C(C=C1)SC2=C3C=C(SC3=CN=C2)C(=O)N
Method in brief: as §1

UniProt Q96TA2, sequence (Q96TA2 whole entry, looked up): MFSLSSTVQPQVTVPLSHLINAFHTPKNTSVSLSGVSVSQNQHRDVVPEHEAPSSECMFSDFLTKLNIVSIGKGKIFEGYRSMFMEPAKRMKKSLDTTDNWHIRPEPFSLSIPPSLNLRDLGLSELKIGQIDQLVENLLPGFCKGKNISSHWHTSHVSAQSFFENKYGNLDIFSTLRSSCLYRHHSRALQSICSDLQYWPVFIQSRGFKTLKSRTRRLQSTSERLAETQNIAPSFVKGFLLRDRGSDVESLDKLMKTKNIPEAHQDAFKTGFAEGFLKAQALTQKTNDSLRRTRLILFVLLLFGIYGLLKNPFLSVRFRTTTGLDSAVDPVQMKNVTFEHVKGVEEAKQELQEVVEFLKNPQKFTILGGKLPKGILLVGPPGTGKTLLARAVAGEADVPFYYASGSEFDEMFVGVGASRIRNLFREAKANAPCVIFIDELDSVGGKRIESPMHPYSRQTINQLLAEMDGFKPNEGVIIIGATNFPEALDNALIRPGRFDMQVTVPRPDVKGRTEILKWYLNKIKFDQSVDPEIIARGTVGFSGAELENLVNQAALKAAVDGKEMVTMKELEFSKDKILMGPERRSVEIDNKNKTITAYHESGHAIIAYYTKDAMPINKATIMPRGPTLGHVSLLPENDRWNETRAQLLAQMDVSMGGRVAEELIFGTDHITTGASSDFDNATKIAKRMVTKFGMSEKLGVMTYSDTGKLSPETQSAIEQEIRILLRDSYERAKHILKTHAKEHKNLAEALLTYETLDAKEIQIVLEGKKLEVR
UniProt Q86UV5, sequence (Q86UV5 whole entry, looked up): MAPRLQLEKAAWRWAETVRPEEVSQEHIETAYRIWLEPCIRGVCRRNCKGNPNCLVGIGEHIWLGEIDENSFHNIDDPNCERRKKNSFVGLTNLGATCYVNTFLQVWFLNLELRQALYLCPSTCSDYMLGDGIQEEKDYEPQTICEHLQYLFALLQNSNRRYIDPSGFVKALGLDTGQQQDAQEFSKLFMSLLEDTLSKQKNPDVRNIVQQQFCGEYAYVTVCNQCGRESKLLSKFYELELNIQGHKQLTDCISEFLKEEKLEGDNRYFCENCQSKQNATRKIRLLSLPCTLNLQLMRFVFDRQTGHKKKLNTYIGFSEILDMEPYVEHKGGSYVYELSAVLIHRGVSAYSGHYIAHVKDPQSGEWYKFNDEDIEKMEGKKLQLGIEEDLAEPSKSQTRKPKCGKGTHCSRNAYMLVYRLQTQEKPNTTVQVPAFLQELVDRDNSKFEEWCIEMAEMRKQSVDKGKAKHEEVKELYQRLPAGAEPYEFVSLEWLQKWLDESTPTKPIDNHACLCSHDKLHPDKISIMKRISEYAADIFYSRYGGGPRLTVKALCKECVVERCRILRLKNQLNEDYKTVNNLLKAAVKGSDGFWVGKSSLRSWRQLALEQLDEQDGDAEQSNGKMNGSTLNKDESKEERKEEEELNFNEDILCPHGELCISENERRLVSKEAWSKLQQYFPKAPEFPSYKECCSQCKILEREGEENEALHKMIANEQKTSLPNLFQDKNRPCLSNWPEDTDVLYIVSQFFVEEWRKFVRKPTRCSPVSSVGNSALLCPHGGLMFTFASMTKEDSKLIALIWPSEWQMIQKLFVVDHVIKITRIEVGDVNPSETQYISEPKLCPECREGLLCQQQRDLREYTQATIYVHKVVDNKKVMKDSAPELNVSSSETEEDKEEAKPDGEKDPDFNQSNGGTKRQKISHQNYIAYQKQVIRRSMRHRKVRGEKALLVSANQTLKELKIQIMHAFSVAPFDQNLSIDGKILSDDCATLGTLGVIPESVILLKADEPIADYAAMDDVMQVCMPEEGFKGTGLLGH
UniProt P07947, sequence (P07947 whole entry, looked up): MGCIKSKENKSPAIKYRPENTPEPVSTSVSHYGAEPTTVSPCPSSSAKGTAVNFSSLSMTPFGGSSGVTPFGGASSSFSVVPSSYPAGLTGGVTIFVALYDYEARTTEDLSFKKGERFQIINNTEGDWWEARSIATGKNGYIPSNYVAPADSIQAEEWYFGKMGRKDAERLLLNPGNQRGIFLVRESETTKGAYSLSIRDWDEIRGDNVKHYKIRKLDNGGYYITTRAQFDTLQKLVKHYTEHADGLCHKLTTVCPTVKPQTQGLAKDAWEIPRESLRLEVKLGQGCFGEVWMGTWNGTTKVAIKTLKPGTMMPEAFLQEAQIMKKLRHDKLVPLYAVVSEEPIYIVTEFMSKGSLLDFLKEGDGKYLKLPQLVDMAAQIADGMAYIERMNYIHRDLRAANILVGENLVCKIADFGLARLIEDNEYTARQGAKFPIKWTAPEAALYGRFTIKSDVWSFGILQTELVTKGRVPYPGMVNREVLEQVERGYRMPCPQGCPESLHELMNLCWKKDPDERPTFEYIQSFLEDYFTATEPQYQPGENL
UniProt Q8NI36, sequence (Q8NI36 whole entry, looked up): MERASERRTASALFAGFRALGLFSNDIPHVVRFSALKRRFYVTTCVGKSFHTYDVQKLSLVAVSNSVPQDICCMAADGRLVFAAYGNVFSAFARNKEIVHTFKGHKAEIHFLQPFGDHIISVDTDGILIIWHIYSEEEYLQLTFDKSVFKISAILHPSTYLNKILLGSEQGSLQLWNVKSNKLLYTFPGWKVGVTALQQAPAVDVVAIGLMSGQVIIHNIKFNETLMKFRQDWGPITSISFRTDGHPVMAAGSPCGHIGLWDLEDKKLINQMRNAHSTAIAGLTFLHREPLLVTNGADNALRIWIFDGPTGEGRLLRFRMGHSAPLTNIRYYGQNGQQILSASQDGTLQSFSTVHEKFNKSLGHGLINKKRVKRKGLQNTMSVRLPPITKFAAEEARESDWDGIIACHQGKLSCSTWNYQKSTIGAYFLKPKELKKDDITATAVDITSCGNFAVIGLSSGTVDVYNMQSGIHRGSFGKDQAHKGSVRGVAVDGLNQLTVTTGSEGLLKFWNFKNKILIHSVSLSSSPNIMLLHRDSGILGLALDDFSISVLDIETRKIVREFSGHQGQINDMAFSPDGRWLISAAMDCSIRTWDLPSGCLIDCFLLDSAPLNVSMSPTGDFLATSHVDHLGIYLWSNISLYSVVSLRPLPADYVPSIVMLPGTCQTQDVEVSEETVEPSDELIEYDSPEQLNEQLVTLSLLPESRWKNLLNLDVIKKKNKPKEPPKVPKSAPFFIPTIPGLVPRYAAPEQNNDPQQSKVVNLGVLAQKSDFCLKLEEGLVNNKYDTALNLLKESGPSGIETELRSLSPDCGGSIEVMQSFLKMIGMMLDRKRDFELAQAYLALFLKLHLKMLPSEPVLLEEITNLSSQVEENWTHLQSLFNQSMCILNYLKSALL
UniProt Q9NNW5, sequence (Q9NNW5 whole entry, looked up): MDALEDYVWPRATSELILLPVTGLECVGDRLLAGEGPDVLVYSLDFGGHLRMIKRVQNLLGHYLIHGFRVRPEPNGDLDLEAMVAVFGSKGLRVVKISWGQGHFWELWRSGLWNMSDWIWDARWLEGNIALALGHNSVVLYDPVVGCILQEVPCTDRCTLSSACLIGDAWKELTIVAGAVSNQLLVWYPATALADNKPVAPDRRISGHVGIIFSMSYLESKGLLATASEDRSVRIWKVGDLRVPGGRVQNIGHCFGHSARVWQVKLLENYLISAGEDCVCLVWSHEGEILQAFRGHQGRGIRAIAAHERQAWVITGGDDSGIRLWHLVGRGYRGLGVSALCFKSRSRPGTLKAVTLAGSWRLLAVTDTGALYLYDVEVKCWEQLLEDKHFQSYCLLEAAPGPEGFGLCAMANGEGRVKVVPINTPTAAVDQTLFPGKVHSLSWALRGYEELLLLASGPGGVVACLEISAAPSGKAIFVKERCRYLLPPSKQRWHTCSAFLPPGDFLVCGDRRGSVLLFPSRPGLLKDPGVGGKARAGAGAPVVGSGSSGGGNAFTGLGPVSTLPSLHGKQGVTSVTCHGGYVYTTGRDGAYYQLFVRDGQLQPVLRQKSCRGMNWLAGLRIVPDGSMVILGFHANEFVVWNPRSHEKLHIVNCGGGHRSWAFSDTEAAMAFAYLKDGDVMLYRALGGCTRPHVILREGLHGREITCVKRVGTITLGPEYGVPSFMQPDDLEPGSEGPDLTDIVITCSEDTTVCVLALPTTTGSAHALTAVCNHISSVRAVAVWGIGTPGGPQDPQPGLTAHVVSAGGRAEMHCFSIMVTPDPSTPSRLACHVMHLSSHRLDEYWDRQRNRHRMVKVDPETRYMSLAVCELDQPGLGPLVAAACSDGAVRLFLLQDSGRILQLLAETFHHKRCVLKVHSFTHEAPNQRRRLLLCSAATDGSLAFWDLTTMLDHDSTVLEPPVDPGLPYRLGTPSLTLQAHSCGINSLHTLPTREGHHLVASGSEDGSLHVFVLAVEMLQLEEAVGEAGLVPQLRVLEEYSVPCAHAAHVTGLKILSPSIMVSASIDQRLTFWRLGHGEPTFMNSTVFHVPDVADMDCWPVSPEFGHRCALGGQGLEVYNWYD
UniProt Q9Y5J1, sequence (Q9Y5J1 whole entry, looked up): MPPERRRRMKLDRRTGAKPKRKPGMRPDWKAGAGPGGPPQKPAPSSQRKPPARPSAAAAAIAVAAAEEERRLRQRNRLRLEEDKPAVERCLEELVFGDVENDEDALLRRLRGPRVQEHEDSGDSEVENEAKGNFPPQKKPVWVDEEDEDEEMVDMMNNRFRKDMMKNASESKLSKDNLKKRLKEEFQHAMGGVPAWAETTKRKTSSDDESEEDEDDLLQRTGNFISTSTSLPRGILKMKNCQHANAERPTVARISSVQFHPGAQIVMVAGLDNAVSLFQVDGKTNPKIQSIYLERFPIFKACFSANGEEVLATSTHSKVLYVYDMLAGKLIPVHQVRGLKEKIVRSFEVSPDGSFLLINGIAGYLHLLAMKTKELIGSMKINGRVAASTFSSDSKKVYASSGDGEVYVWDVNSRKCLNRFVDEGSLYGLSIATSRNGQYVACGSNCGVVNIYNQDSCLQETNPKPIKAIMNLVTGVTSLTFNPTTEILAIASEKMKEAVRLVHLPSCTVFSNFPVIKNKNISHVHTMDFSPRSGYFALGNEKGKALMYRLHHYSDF

Target	log2 fold change [1]	log2 fold change [2]	log2 fold change [3]	log2 fold change [4]	log2 fold change [5]	log2 fold change [6]	log2 fold change [7]	log2 fold change [8]	log2 fold change [9]	log2 fold change [10]	log2 fold change [11]	log2 fold change [12]	log2 fold change [13]	log2 fold change [14]	log2 fold change [15]	log2 fold change [16]	log2 fold change [17]	log2 fold change [18]	log2 fold change [19]	log2 fold change [20]
UTP18 (UniProt Q9Y5J1)	0.055	0.072	0.051	-0.056	0.129	0.038	-0.068	-0.122	0.107	-0.031	0.125	-0.031	0.002	-0.017	0.033	0.057	-0.085	-0.017	0.028	0.023
YES1 (UniProt P07947)	-0.045	0.064	0.005	-0.045	-0.023	-0.031	-0.105	0.027	0.016	0.003	0.988 (active)	-0.012	-0.259	0.511 (active)	0.061	0.2	0.044	0.192	-0.005	-0.131
WDR6 (UniProt Q9NNW5)	0.001	0.01	0.002	0.026	-0.01	0	-0.014	-0.02	0.021	-0.011	0.008	0.008	0.018	-0.017	-0.032	-0.012	-0.019	0.011	0.022	0.017
YLPM1 (UniProt P49750)	0.026	-0.04	0.035	-0.043	-0.018	-0.004	0.022	0.044	0.019	0.027	0.028	-0.044	-0.002	0.022	-0.006	0.301 (active)	-0.031	-0.017	0	-0.046
WDR36 (UniProt Q8NI36)	0	0.02	-0.031	0.027	-0.025	0.017	0.008	0.014	0.004	-0.049	-0.02	-0.01	0.019	-0.004	0.03	0.048	0	0.019	0.013	0.033
ZNF451 (UniProt Q9Y4E5)	0.036	-0.064	-0.007	-0.002	-0.032	0.002	-0.014	-0.096	0.026	-0.009	0.004	0.019	0.02	0.007	-0.011	0.033	-0.003	-0.012	0.019	0.055
VASP (UniProt P50552)	0.001	-0.028	0.017	-0.006	-0.035	-0.003	-0.02	-0.006	0.035	0.014	-0.002	0.002	-0.003	-0.018	-0.009	-0.007	0.038	0.014	-0.014	0.01
VAV3 isoform 4 (UniProt Q9UKW4)	0.035	1.07	-0.029	-0.144	0.117	0.012	-0.133	0.148	-0.08	-0.017	0.068	-0.109	-0.049	-0.013	-0.028	-0.013	0.085	-0.03	-0.026	0.058
VPS13C (UniProt Q709C8)	-0.007	-0.003	0.038	0.008	0.017	-0.013	-0.021	0.042	-0.012	0.004	-0.011	0.005	0.02	0.006	-0.001	0.251 (active)	-0.066	0.041	-0.007	-0.053
ZC3H11A (UniProt O75152)	0.021	-0.048	-0.027	0.004	-0.048	0.029	-0.02	-0.011	-0.003	-0.012	0.025	-0.1	0.019	-0.034	0.025	0.084	-0.016	0.041	0.041	-0.096
XPNPEP1 isoform 3 (UniProt Q9NQW7)	-0.001	0.023	-0.019	0.001	-0.007	-0.005	-0.011	-0.006	0.005	0.009	0.012	-0.007	0.017	-0.026	-0.009	0.007	-0.026	-0.025	-0.005	0.002
WDHD1 (UniProt O75717)	0.013	0.025	-0.004	0.019	0.002	0.006	-0.005	0	0.025	-0.017	0.024	-0.002	0.005	-0.01	-0.027	0.007	-0.002	-0.002	0.016	-0.005
USP34 (UniProt Q70CQ2)	0.043	0.018	-0.039	0.029	-0.008	0.012	-0.002	0.003	0.003	-0.001	0.002	0.006	0.011	-0.027	0.001	-0.001	-0.032	0.014	0.026	0
USP48 (UniProt Q86UV5)	0.022	0.001	-0.015	-0.051	0.006	0.001	0.049	-0.033	0.013	-0.026	-0.028	-0.224	-0.038	0.031	-0.009	0.018	0	-0.039	0.041	-0.227
YEATS4 (UniProt O95619)	-0.017	-0.018	-0.018	0.045	-0.079	-0.013	-0.027	0.007	0.034	0.002	0.02	0.016	0.003	0.009	0.001	0.01	-0.004	0.041	-0.035	-0.039
YME1L1 (UniProt Q96TA2)	0.018	-0.136	-0.029	0.026	0.053	0	0.011	-0.006	0.041	0.033	-0.04	-0.008	-0.006	-0.043	0	-0.04	0.003	0.005	0.054	-0.087
